The panel holds about 83,000 compounds, 20% with a hit somewhere; the sample as a whole holds those more often.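 Single-concentration screen, 48 h exposure, 96-well plates. Endpoint: percent growth. Below 10 = active.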 A number with no mark means an inactive call. Calls of active or inactive are those of the source.
Each compound was assayed on HL-60(TB) leukemia (assay: NCI-60 one-dose screen, 48 h (100 = growth as untreated, 0 = no growth, -100 = all killed)). Conditions: 10 µM unless noted.
Compound `CCCCCCCCN1C(=O)/C(=c2\sc3n(c2=O)C2C(NN=3)N(CC)C(=O)N2CC)c2ccccc21` (stereo not given) has a growth of 114%. For `CCN=c1cc2sc3cc(NCC)c(C)cc3nc-2cc1C`, the growth was 2.7% (active). For `O=C(Nc1cccc2ccccc12)c1cc2ccccc2cc1O`, the growth was 9.13% (active). With `CNC(=O)c1cc(Cn2nc(C)c(NC(=O)Nc3ccc(Cl)c(C(F)(F)F)c3)c2C)ccn1` the growth was 103%. For `CN(C)CCS(=O)(=O)Nc1cc(-c2ccc3ncnc(Nc4ccc(F)c(Cl)c4)c3c2)cnc1Cl`, the growth was -15% (active).
